Experimental data as given in PubChem BioAssay AID2284195 (EPA ToxCast).
Active and inactive are the calls of the source. The calls were made as follows: active = hit-call score of the fitted dose curve at least 0.9, where 1 is the maximum; inactive = score below 0.9.

target: Retinoic acid receptor alpha (Homo sapiens) (UniProt P10276); assay: ERF_TW_NR_hRARa: Eurofins (ERF) Nuclear Receptor (NR) Radioligand Binding LeadHunter Assay for human Retinoic Acid Receptor alpha (RARa) Agonism
Description: ERF_TW_NR_hRARa is a biochemical, single-readout assay that uses extracted gene-proteins in a cell-free assay. Measurements were taken 2 hour after chemical dosing in a 96-well plate. See RARalpha Human retinoic acid NHR Binding (Agonist Radioligand) Assay, Panlabs.ERF_TW_NR_hRARa is an assay component calculated from the ERF_TW_NR_hRARa assay. It is designed to measure radioligand binding using a type of binding reporter as detected by scintillation counting with radiometry technology.Data from the assay component ERF_TW_NR_hRARa was analyzed at the assay endpoint, ERF_TW_NR_hRARa, in the positive analysis fitting direction relative to DMSO as the negative control and baseline of activity. Using a type of binding reporter, gain-of-signal activity can be used to understand changes in radioligand binding as they relate to gene RARA. To generalize the intended target to other relatable targets, this assay endpoint is annotated to the nuclear receptor intended target family, where the subfamily is retinoic acid receptor.
Human recombinant RARalpha-LBD expressed in insect cells are used in modified Tris-HCl buffer pH 7.4. A 0.025 ug aliquot is incubated with 3 nM [3H]9-cis-Retinoic acid and 1 ug Anti-GST antibody for 2 hours at 4C. Non-specific binding is estimated in the presence of 1 uM 9-cis-retinoic acid. Receptors are counted to determine [3H]9-cis-Retinoic acid specifically bound. […]

Chain of Retinoic acid receptor alpha (Homo sapiens) (P10276 whole entry, looked up): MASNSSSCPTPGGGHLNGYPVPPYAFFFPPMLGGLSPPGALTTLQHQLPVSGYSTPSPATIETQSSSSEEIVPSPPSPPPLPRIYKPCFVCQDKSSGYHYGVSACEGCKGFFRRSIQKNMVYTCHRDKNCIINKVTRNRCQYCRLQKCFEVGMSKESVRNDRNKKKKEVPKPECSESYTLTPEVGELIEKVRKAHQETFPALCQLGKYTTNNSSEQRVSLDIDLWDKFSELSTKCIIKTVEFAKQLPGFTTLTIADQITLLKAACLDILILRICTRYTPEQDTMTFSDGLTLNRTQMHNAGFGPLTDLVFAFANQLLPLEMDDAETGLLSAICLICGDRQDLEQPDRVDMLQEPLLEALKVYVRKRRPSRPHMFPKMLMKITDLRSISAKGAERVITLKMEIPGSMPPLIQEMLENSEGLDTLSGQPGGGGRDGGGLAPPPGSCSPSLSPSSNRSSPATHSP

Structure (SMILES)	AC50
O=C(/C=C/c1ccc(O)cc1)CC(=O)/C=C/c1ccc(O)cc1	2240 nM (active)
